Measured values: PubChem BioAssay (NCI)
The panel holds about 83,000 compounds, 20% with a hit somewhere; the sample as a whole holds those more often.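 Percent growth is the endpoint: 0 to 100 indicates growth inhibition (40 means 60% inhibition), 0 means no net growth, and negative values indicate cell death.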 Values without a mark were called inactive. Activity calls are given as the source filed them. The calls were made as follows: active = growth percent below 10; inactive = the rest.

Assays:
Assay in all cases: NCI-60 one-dose screen, 48 h (100 = growth as untreated, 0 = no growth, -100 = all killed)
Conditions in all cases: 10 µM
[1] = test system: T-47D breast
[2] = test system: BT-549 breast
[3] = test system: MDA-MB-435 melanoma
[4] = test system: SW-620 colon
[5] = test system: MCF7 breast
[6] = test system: HCT-116 colon
[7] = test system: HCC-2998 colon
[8] = test system: KM12 colon

| SMILES | growth [1] | growth [2] | growth [3] | growth [4] | growth [5] | growth [6] | growth [7] | growth [8] |
| --- | --- | --- | --- | --- | --- | --- | --- | --- |
| COc1ccc(-c2n/c(=C\c3c(O)[nH]c4ccccc34)cc3c2=Nc2ccccc2-3)cc1 | 84.8% | 78.4% | 4.87% (active) | -6.59% (active) | -22% (active) | -87.3% (active) | 17.8% | 5.41% (active) |
| CCOC(=O)C1=C(Nc2ccc(OC)cc2)C(N)=NC1=N | 47.5% | 56.2% | -43.1% (active) | 25.2% | 13.7% | 34.5% | 81% | 30.2% |
| CC(C)(C)CC(C)(C)c1ccc(O)c(Cc2ccc(Cl)cc2Cl)c1 | -72.9% (active) | -95.1% (active) | -81.1% (active) | -84.9% (active) | -88.9% (active) | -91.8% (active) | -89.1% (active) | -88.5% (active) |
| CCn1nc(-c2ccc(C(=O)OC)cc2)nc2c(=O)n(C)c(=O)nc1-2 | 84.1% | 98.2% | 64.1% | 97.7% | 80% | 51.5% | 116% | 80.4% |
| Cn1c([N+](=O)[O-])cnc1/C=C1\Oc2ccc(Br)cc2C1=O | 65.9% | -41% (active) | -65.8% (active) | -65.3% (active) | 3.52% (active) | -27.1% (active) | -51.7% (active) | -45.8% (active) |
| COc1cccc2c1C(=O)c1c(O)c3c(c(O)c1C2=O)C[C@@](O)(C(=O)COC(=O)c1ccccc1)C[C@@H]3OC1CC(N)C(O)C(C)O1 (some centres undefined) | -71.7% (active) | -76.9% (active) | -97.7% (active) | -81.9% (active) | -66.2% (active) | -75% (active) | -93% (active) | -95.6% (active) |
| N#Cc1cnc2ccc(NCc3cnc[nH]3)cc2c1Nc1ccc(F)c(Cl)c1 | 57.2% | 74.2% | 92.4% | 71.7% | 91.9% | 56.1% | 91.4% | 84.2% |
| O=C(Nc1ccc(CN2CCOCC2)cc1)c1ccc(-c2cc(Cl)ccc2Cl)o1 | 34.7% | 102% | -10.5% (active) | -2.26% (active) | -34.1% (active) | 22.3% | -83.5% (active) | 8.82% (active) |
| Nc1ccn([C@@H]2O[C@H](COP(=O)(O)O[C@@H]3C[C@H](n4cc(F)c(=O)[nH]c4=O)O[C@@H]3COP(=O)(O)O[C@@H]3C[C@H](n4cc(F)c(=O)[nH]c4=O)O[C@@H]3COP(=O)(O)O[C@@H]3C[C@H](n4cc(F)c(=O)[nH]c4=O)O[C@@H]3COP(=O)(O)O[C@@H]3C[C@H](n4cc(F)c(=O)[nH]c4=O)O[C@@H]3COP(=O)(O)O[C@@H]3C[C@H](n4cc(F)c(=O)[nH]c4=O)O[C@@H]3COP(=O)(O)O[C@@H]3C[C@H](n4cc(F)c(=O)[nH]c4=O)O[C@@H]3COP(=O)(O)O[C@@H]3C[C@H](n4cc(F)c(=O)[nH]c4=O)O[C@@H]3COP(=O)(O)O[C@@H]3C[C@H](n4cc(F)c(=O)[nH]c4=O)O[C@@H]3COP(=O)(O)O[C@@H]3C[C@H](n4cc(F)c(=O)[nH]c4=O)O[C@@H]3COP(=O)(O)O[C@@H]3C[C@H](n4cc(F)c(=O)[nH]c4=O)O[C@@H]3COP(=O)(O)OCCOCCOCCOCCOCCOCCO)[C@H](O)C2O)c(=O)n1 (some centres undefined) | 80.5% | 48.7% | 61.4% | 58.2% | 19.4% | 20.4% | 50.4% | 47% |
| COc1cc2c3c(cccc3c1)C(=O)N(CCN1CCCC1)C2=O | 25.3% | 49.4% | 14.4% | 9.75% (active) | 3.07% (active) | 6.66% (active) | 44.4% | 21.3% |
| COc1ccc(C(=O)/C=C/c2cc(-c3ccc(OC)c(OC)c3)n[nH]2)cc1OC | -7.46% (active) | -60.1% (active) | -33.1% (active) | -48.8% (active) | 4.18% (active) | -89.2% (active) | -85.8% (active) | -74.1% (active) |
| Cc1ccc(C2C=C(c3ccc(Cl)cc3)N=C3SC=CN32)c(Br)c1 (centres undefined) | 56.8% | 61.1% | 47.1% | 53.9% | 21.5% | 5.04% (active) | 91.4% | 78.5% |
| COc1cc(Cl)cc(-c2nn(-c3cccc(NC(=O)Nc4cccc(C(F)(F)F)c4)c3)cc2-c2ccncc2)c1 | -0.45% (active) | 12.9% | -20.9% (active) | 11.2% | 0.3% (active) | 5.07% (active) | 19% | 9.81% (active) |
